The assay in a line: qHTS Assay for Compounds Blocking the Interaction Between CBF-beta and RUNX1 for the Treatment of Acute Myeloid Leukemia: ME-1 cellular proliferation, SAR for Probe. The settings on record: ME-1 cell proliferation, ATP luminescence, 48 h; series mostly up to 56.1 µM. The source says: NIH Chemical Genomics Center [NCGC] NIH Molecular Libraries Probe Production centers Network [MLPCN] MLPCN Grant: X01MH083259-01 Assay Submitter (PI): Paul Liu NCGC Assay Overview: Core Binding Factor (CBF) abnormalities are associated with 20-25% of all acute myeloid leukemias (AML), of which 5-10% are further sub classified as acute myelomonocytic leukemia with eosinophilia, also known as M4Eo in the FAB classification scheme. This subtype of leukemia is usually associated with chromosome 16 inversion (p13:q22). Chromosome 16 inversion results in formation of the fusion oncogene CBFB-MYH11, which encodes the fusion protein CBF-beta-SMMHC. […] It has been hypothesized that the interference of CBF-beta and RUNX1 binding could have therapeutic implications for patients with CBF mediated leukemias. We developed a CBF-beta and RUNX1 binding assay in AlphaScreenTM format and optimized it for high throughput screening to search for inhibitors. […]
NCGC Assay protocol: 2uL/well media was dispensed per well into 1536-well white solid-bottom plates using Multidrop Combi dispenser. […] The plates were incubated at 37 °C with 5% CO2 and 95% humidity for 48 hours, and then ATP content was measured following the addition of 4uL/well of ATPlite reagent and a 20 min incubation on a ViewLux plate reader.
(In qHTS, concentration-response curves come from the screen itself.)

Each structure is given as a SMILES string. Inconclusive results are not listed. Where a call stands in place of a potency, no number is given. The source made the active and inactive calls. Calls come from the whole dose curve; as a rule, active = well fitted curve in the direction sought with a large enough effect; inconclusive = small, poorly fitted or top-dose-only effect, or another doubt; inactive = no such curve, though single readings can be large or run the other way.

Regarding `CCc1sc(N)nc1-c1ccc(OC)cc1`, the Potency entry is “inactive”.

With `Nc1ccc(Cl)cc1C(=O)c1ccc[nH]1`, the Potency is 109 µM (active).

The record behind these values is PubChem BioAssay AID504371 (National Center for Advancing Translational Sciences (NCATS), 2011).
